Source: PubChem BioAssay (NCATS)
Results filed as inconclusive are left out. Unmarked numbers belong to inactive results. The call rests on the fitted dose curve; in most records, active means well fitted activation curve with a large enough effect; inconclusive means small, poorly fitted or top-dose-only effect, or another doubt; inactive means no such curve, though single readings can be large or run the other way.

biological target: Rap guanine nucleotide exchange factor 3 (Homo sapiens) (UniProt O95398); assay: Counterscreen qHTS for agonist of cAMP-regulated guanine nucleotide exchange factor 3 (EPAC1) (AID 1645889); conditions: EPAC1 Rap1B-BODIPY-GDP exchange, fluorescence; series mostly up to 154 µM; activation: at the top concentration; further: % of control where 0% means no effect; nearly all actives have a fitted effect of over 40% in size
How it was run: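 Rap1B–BODIPY-GDP (250 nM) with 50 uM GDP; compounds pin-transferred to 9.74 nM–152 uM final (activator) or from 7.32 nM upwards (inhibitor). Fluorescence Ex/Em 480/540 nm read at 5 and 30 min, then after adding cAMP or buffer, at room temperature.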

Compound	activation
COc1ccccc1Oc1ccnc2cc(Cl)ccc12	5.9% [at 30.8 µM]
Cc1ccc(NC(=O)c2ccc(CN3CC(=O)N4CCCCC4C3=O)cc2)c(C)c1 (centres undefined)	23.7%
O=C1NC(=O)/C(=C/c2ccccn2)S1	-11.7%
Cc1ccc(F)c(NC(=O)/C(C#N)=C(\O)c2ccc(C(C)(C)C)cc2)c1	14.8% [at 30.8 µM]
N#Cc1c(-c2ccccc2)nc(SCc2ccc(Cl)cc2)[nH]c1=O	-19.8%
CCOC(=O)Cn1c(=O)oc2cc(S(=O)(=O)Nc3c(C)cc(C)cc3C)ccc21	25.1% [at 30.8 µM]
COc1ccc(-c2nnc(SCC(=O)c3ccco3)n2-c2ccccc2)cc1	4.19% [at 30.8 µM]
O=[N+]([O-])c1cc([N+](=O)[O-])c2nonc2c1Nc1ccc(O)cc1	1.09%
Cc1ccc(Cl)cc1NC(=O)c1ccccc1OCC(=O)Nc1ccc(Cl)cc1	12.9% [at 30.8 µM]
CCCCCC1CCC(c2ccc(C(N)=O)cc2)CC1 (centres undefined)	-11.7%
O=CN(CCN(C=O)CN1CCCCC1)CN1CCCCC1	1.9%
Cc1ccccc1N(CC(=O)NC1CCCC1)C(=O)c1csnn1	-0.253% [at 30.8 µM]
COc1cc(OC)c(CNC2CCCCCC2)cc1Br	0.0751%
COCCN(C)Cc1nc(C(c2ccccc2)c2ccccc2)no1	-7.79%
CCC1CCCCN1CCCNC(=O)c1ccc(CS(=O)(=O)Cc2ccccc2F)o1 (centres undefined)	3.18%
O=C1/C(=C/c2ccc(F)cc2)SC(=S)N1NS(=O)(=O)c1ccccc1	6.89%
Cc1nc2c(C(=O)NCCC(C)C)c[nH]n2c(=O)c1Cl	-17.3%
Cc1cnc(C(=O)N(c2ccc(N3CCOCC3)cc2)C2C(=O)Nc3ccccc3N=C2c2ccc(F)cc2)cn1 (centres undefined)	7.61%
COc1ccccc1-n1c(-c2ccccc2)c[n+]2c1CCc1ccccc1-2	14.7%
Cc1cccc(NC(=O)CN2C(=O)S/C(=C\c3ccc(O)c([N+](=O)[O-])c3)C2=O)c1	-8.76%
CCOC(=O)C1=CCN(S(=O)(=O)c2ccc(C)cc2)C1c1cccs1 (centres undefined)	22.8% [at 30.8 µM]
CC1Cc2nc(SCC(=O)NCc3ccccc3)n(Cc3ccccc3)c(=O)c2S1 (centres undefined)	14% [at 30.8 µM]
CCOC(=O)CN1C(=O)c2ccccc2Sc2ncccc21	12.3%
O=C1S/C(=C\c2ccc(O)c([N+](=O)[O-])c2)C(=O)N1c1ccccc1Cl	1.11%
